Measured values: PubChem BioAssay (NCI)
The panel holds about 79,000 compounds, 15% with a hit somewhere; the sample as a whole holds those more often. Active and inactive are the calls of the source. Cut-off read from the data, not from the text of the source: active = growth inhibition above about 70%; inactive = the rest.

Assays:
[1] = NCI Yeast Anticancer Drug Screen. Data for the rad50 strain (AID 155);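 note: 0% = growth of vehicle-only cultures of the same strain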; settings: S. cerevisiae rad50 strain growth inhibition; at 50.0 µM; hits give high values
How it was run: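 Readout: growth inhibition relative to vehicle-treated cultures. Compound exposure was carried out in a genetically defined yeast strain deficient in DNA damage repair.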

[2] = NCI Yeast Anticancer Drug Screen. Data for the mec2-1 strain (AID 157); settings: S. cerevisiae mec2-1 strain, at 50.0 µM, hits give high values
How it was run: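 Compounds were applied to mec2-1 yeast cells. Their growth was then compared with that of vehicle-treated cultures to give growth inhibition.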

[3] = NCI Yeast Anticancer Drug Screen. Data for the sgs1 mgt1 strain (AID 161);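 note: 0% = growth of cultures given vehicle only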; settings: S. cerevisiae sgs1 mgt1 strain, at 50.0 µM, hits give high values
How it was run: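 Compounds are added to genetically altered yeast, and growth is compared with cultures given vehicle alone to give percent inhibition.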

[4] = NCI Yeast Anticancer Drug Screen. Data for the cln2 rad14 strain (AID 165);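 note: 0% = growth equal to vehicle treated cultures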; settings: S. cerevisiae cln2 rad14 strain, at 50.0 µM, hits give high values
How it was run: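 Strain: cln2 rad14 yeast, altered in cell cycle control and DNA damage repair. Read-out: growth inhibition vs vehicle.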

[5] = NCI Yeast Anticancer Drug Screen. Data for the bub3 strain (AID 167); settings: S. cerevisiae bub3 mutant strain, at 50.0 µM, hits give high values
How it was run: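 Readout: yeast growth inhibition, expressed relative to vehicle-only wells. The test organism is a mutant strain from a panel with lesions in DNA repair or checkpoint genes.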

[6] = NCI Yeast Anticancer Drug Screen. Data for the mlh1 rad18 strain (AID 175); settings: S. cerevisiae mlh1 rad18 strain growth inhibition; at 50.0 µM; hits give high values
How it was run: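 A repair-deficient yeast strain is exposed to test compound, and growth is scored relative to vehicle-treated controls.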

Measured: growth inhibition

COC(=O)c1ccccc1C#CC#Cc1ccccc1C(=O)OC
inactive: [1] -5.25% | [2] -32.1% | [3] 4.6% | [4] 8.85% | [5] -2.4% | [6] -3.5%

N#Cc1cn(Cc2ccccc2)c2ccccc2c1=O
inactive: [1] -0.3% | [2] -3.15% | [3] 3.95% | [4] 47.9% | [5] 7.3% | [6] 1.15%

CCOC(=O)CCc1c(C)c2c(O)cc(O)cc2oc1=O
inactive: [1] 3.25% | [2] -3.5% | [3] -19.5% | [4] 8.3% | [5] -42.9% | [6] 20.7%

O=C(N/N=C/c1cc(Br)cc(Br)c1O)c1ccccc1
inactive: [1] 3.85% | [2] -1.4% | [3] 11.3% | [4] 3.85% | [5] -2.05% | [6] 28.4%

CC(C)(O)c1cccc(I)c1
inactive: [1] 7.7% | [2] -58.9% | [3] -21.1% | [4] -144% | [5] -39.8% | [6] 1.55%

FC(F)(F)c1cc(Nc2nc(-c3ccccc3)nc3c2C(=NCc2ccco2)OC3=NCc2ccco2)ccc1Cl
inactive: [1] 5% | [2] 14.6% | [3] 2.9% | [4] -6.35% | [5] -4.7% | [6] 9.75%

CCCCN1C(=O)c2cc(=O)[nH]c(O)c2C1C (stereo not given)
inactive: [1] -19.4% | [2] 6.35% | [3] -25.9% | [4] -0.55% | [5] -27.1% | [6] 3.25%

CC1CCC(C(=O)O)CC1 (stereo not given)
inactive: [1] -16.9% | [2] -9% | [3] -2% | [4] 21.8% | [5] -0.85% | [6] -14.2%

O=C(NC(Nc1ccc(F)c(Cl)c1)(C(F)(F)F)C(F)(F)F)OCc1ccccc1
inactive: [1] -1.35% | [2] -1.05% | [3] -23.1% | [4] 3.1% | [5] -5.5% | [6] 24.3%

Oc1ccccc1C1SC(c2ccccc2O)SC(c2ccccc2O)S1 (stereo not given)
active: [1] 96.9% | [2] 96% | [3] 95.7% | [4] 93.1% | [5] 97% | [6] 95.8%

COc1ccc(C2Oc3cc(OC)c(OC)cc3C2CCl)cc1OC (stereo not given)
inactive: [1] -20.1% | [2] 1.85% | [3] -46.8% | [4] -0.4% | [5] -26.9% | [6] -35.2%

O/N=C1\C(=C\c2ccc3c(c2)OCCO3)CCCC1C(NO)c1ccc2c(c1)OCCO2 (stereo not given)
inactive: [1] 13.1% | [2] 16.7% | [3] 29.9% | [4] 2.8% | [5] 16.9% | [6] 6.15%

CCc1nc2c([nH]1)C(=O)c1ccccc1C2=O
inactive: [1] 68.1% | [2] 19.2% | [3] 44.2% | [4] 9.25% | [5] 18.7% | [6] 42%

O=C(O)CC(=O)c1ccccc1
inactive: [1] -27.8% | [2] 4.85% | [3] -10.4% | [4] 14.2% | [5] 4.35% | [6] -15.8%

C[n+]1ccccc1/C=C/c1ccc2c(c1)OCO2
inactive: [1] 18.3% | [2] 5.9% | [3] 22.5% | [4] -0.45% | [5] 29.9% | [6] 6.6%

C1=CC(=P(c2ccccc2)(c2ccccc2)c2ccccc2)C=C1
inactive: [1] 20.4% | [2] 25.1% | [3] 10.4% | [4] 38.8% | [5] 4.3% | [6] 34%

CCCCNC(=O)/C=C\C(=O)O
inactive: [1] 5.95% | [2] -10.3% | [3] -1.65% | [4] 2.75% | [5] -8.5% | [6] 1.45%

N#Cc1ccc(Nc2cnc3ccc(N)cc3n2)cc1
inactive: [1] -41.2% | [2] -37.6% | [3] -43.8% | [4] -25.4% | [5] -25.4% | [6] -54.1%

COc1ccc(N2C=Nn3c(nc4sc5c(c4c3=O)CCCC5)C2)cc1
inactive: [1] 9.55% | [2] 4.2% | [3] 0.35% | [4] -1.9% | [5] 4.25% | [6] -24.4%

NCCN1CCCCCc2ccccc21
inactive: [1] -63.2% | [2] -53% | [3] -49.8% | [4] -17.4% | [5] -41.1% | [6] -39.3%
